Shiga toxin inh = A qHTS for Small Molecule Inhibitors of Shiga Toxin. inhibition, % at 38.7 µM. Vero cells, Shiga toxin protein synthesis inhibition reporter. 290,000 compounds, 9.2% hits; in the data active means inhibition mostly above about 28%, no sharp cut-off; inactive means mostly below about 43%; further: 0% is about no effect
NS1 function inh = qHTS Assay for Inhibitors of Influenza NS1 Protein Function | Potency, µM (titrated, usually from 46.1 µM), inactives show at the highest dose activity, positive = more growth | 270,000 compounds, 0.4% hits; calls by dose curve; further: potency means the concentration at half of the fitted maximal effect; actives are rising curves; nearly all actives have a fitted effect of over 50% in size
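OD600 was taken as the measure of yeast growth restored by compound in an NS1-expressing S. cerevisiae strain. Cells had been washed out of glucose medium and diluted 1:100 into galactose -URA medium, pH 6.0.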
CHX counter = Cycloheximide Counterscreen for Small Molecule Inhibitors of Shiga Toxin; cell reporter, cycloheximide protein synthesis inhibition counterscreen; max response, %; 300,000 compounds, 12% hits; in the data active means max response mostly above about 13%, no sharp cut-off; inactive means mostly below about 14%; further: read at 38.3 µM for the half of the compounds with a filed dose; 0% is about no effect
Sm TGR inh = qHTS Assay for the Inhibitors of Schistosoma Mansoni Peroxiredoxins. Schistosoma mansoni thioredoxin glutathione reductase (TGR), Q962Y6. purified TGR, DTNB reduction, TNB absorbance 405 nm. Potency, µM (series often up to 114 µM), without a hit: top-dose activity change, negative = inhibition, actives largely listed as inhibitors. 360,000 compounds, 3% hits; further: potency means the concentration at half of the fitted maximal effect; on the % scale 0 is the no-effect control and ±100 the full control effect; nearly all actives have a fitted effect of over 60% in size
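TGR 20 nM + NADPH 100 uM (dispensed conc.), cpd preinc 15 min RT; start with NADPH (500 uM addition) then DTNB (15 mM addition). Kinetic TNB absorbance, 405 nm filter. Four-parameter Hill fit across titration.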
Pf growth 48h = Primary qHTS for delayed death inhibitors of the malarial parasite plastid, 48 hour incubation | P. falciparum luciferase growth in erythrocytes, 48 h | Potency, µM (titrated, usually from 28.7 µM), for inactives: at the highest dose activity change, negative = inhibition, usual class: inhibitors | 310,000 compounds, 5.9% hits; further: potency means the concentration at half of the fitted maximal effect; on the % scale 0 is the no-effect control and ±100 the full control effect
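Luciferase-expressing P. falciparum in infected erythrocytes (2% hematocrit, 0.1% parasitemia final) in RPMI 1640/0.5% Albumax were exposed to compound for 48 hours at 37 C, 5% CO2; growth read as luminescence.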
Pf growth 96h = Primary qHTS for delayed death inhibitors of the malarial parasite plastid, 96 hour incubation; P. falciparum luciferase reporter growth, 96 h; Potency, µM (series often up to 28.7 µM), for the others: at the highest dose activity change, negative = inhibition, most hits filed as inhibitors; 320,000 compounds, 6.9% hits; AID 504834, 2011; further: potency means the concentration at half of the fitted maximal effect; on the % scale 0 is the no-effect control and ±100 the full control effect
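96 h incubation, 37 C, 5% CO2, of luciferase-reporter P. falciparum-infected RBCs (2% hematocrit, 0.05% parasitemia final) with test compounds; endpoint luminescence.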
An asterisk follows results filed as active; i = inactive; ? = inconclusive; · = no result given. A selection: hits, their analogues and other compounds. The true share with any hit is near 21%. Unless noted, the call rests on the fitted dose curve; in most records, active means well fitted curve in the direction sought with a large enough effect; inconclusive means small, poorly fitted or top-dose-only effect, or another doubt; inactive means no such curve, though single readings can be large; an effect the other way counts as inactive or inconclusive.

SMILES | Shiga toxin inh | NS1 function inh | CHX counter | Sm TGR inh | Pf growth 48h | Pf growth 96h
CC(C)C(CO)N1CCN(Cc2ccccc2)CCC1=O (stereo not given) | -3.1 | 3.3% | -5.2 | -19.7% | 2.4% | ?
Cc1cccc(C)c1OCC(=O)Nc1c(C(=O)c2ccc(Br)cc2)oc2ccccc12 | · | · | · | -3.7% | · | ·
Cc1ccc2nc(SCc3nc4ccccc4c(=O)[nH]3)[nH]c2c1 | 68.8* | · | 27.3* | 1.4% | 35.0% | ?
CCC(C)Sc1nc2c(c(=O)[nH]c(=O)n2C)n1Cc1ccccc1Cl (stereo not given) | -0.9 | -18.1% | -1.8 | -1.9% | 11.7µM* | ?
CC(=O)Nc1ccc(N/C(=N\S(=O)(=O)c2ccccc2)c2ccccc2)cc1 | -11.7 | -5.3% | 1.3 | 3.1% | -6.0% | ?
COc1ccc(C(=O)NC(NC(=S)Nc2ccc(S(N)(=O)=O)cc2)C(Cl)(Cl)Cl)cc1 (stereo not given) | -19.1 | -2.5% | -1.6 | 1.1% | ? | ?
CNc1c(NS(=O)(=O)c2ccc(Br)cc2)c(=O)oc2ccccc12 | 2.9 | 5.2% | -5.4 | -1.5% | -5.5% | -17.9%
Cc1cccc(Nc2nc(-c3ccncc3)cs2)c1 | 142.7* | · | 41.7* | -1.0% | 40.5% | 26.9%
CCc1ccc(-c2nc(CS(=O)CC(=O)O)c(C)o2)cc1 (stereo not given) | 52.9* | -2.6% | 46.0* | 0.355µM* | 125.4% | 101.3%
CCN1C(=NCCc2c[nH]c3ccccc23)N[C@@H](c2ccccc2)[C@H](C(=O)OC)[C@H]1C | -9.1 | 0.2% | -1.3 | 44.7µM* | ? | -0.6%
COc1ccc(S(=O)(=O)NC(C)(C)CO)cc1-c1nnc2c3ccccc3c(C)nn12 | · | · | · | 1.4% | · | ·
Cc1ccc(C(=O)COC(=O)c2ccc(-c3cnc4ccccc4n3)cc2)cc1C | -4.7 | 16.6% | 14.5* | -1.1% | 35.7% | 48.1%
Clc1cccc(Nc2nc(-c3ccncc3)cs2)c1 | -5.5 | 1.7% | -0.5 | -0.9% | -4.1% | 29.7%
Cc1ccc(NC(=S)N/C(=N/S(=O)(=O)c2ccccc2)c2ccccc2)cc1 | 90.2* | -8.2% | 49.4* | ? | 182.9% | ·
CCn1cc(C(=O)NCCCOC(C)C)c(=O)c2cc(S(=O)(=O)N3CCC(C)CC3)ccc21 | -1.7 | 22.3% | -6.3 | -11.7% | ? | 1.04µM*
COC(=O)C1=C(C)N(Cc2ccccc2)C(=NCc2cc(OC)c(OC)c(OC)c2)N[C@H]1c1ccc(Br)cc1 | 1.5 | 2.6% | -3.2 | -6.4% | -2.0% | 29.1%
CC1CCN(S(=O)(=O)c2ccc3c(c2)N(CC(=O)N2CCN(c4ccc(Cl)cc4)CC2)C(=O)CO3)CC1 | · | · | · | 5.8% | · | ·
O=C(CS(=O)(=O)c1cccc2nsnc12)NCc1ccccc1 | · | · | · | 3.1% | · | ·
Cc1cc(NC(=S)NC(=O)/C=C/c2ccc(S(=O)(=O)N3CCOCC3)cc2)ccc1Br | 11.7 | 9.1% | -1.0 | 6.3% | ? | ?
Cc1cc(NC(=O)C2CCCCC2)nc2c1c(=O)oc1ccccc12 | -17.2 | -39.8% | 5.4 | -0.1% | 15.1% | 6.57µM*
CCC(C)NC(=O)c1cn(CC)c2ccc(S(=O)(=O)N3CCCCC3)cc2c1=O (stereo not given) | -7.8 | 17.0% | -2.4 | 7.9% | ? | 0.2%
Nc1c(C(=O)c2ccc(Br)cc2)oc2ccccc12 | 44.7* | -13.5% | 29.9* | 2.9% | 49.2% | -5.6%
O=C(NC1CCCCC1)n1c(=O)oc2ccc(Cl)cc21 | -4.7 | -14.0% | 7.4 | -3.3% | 19.8% | 14.2%
CCOc1ccccc1-n1c(SCC(=O)NC(C)(C)C)nnc1-c1ccoc1C | 8.8 | 3.8% | 18.4 | -7.5% | 13.1µM* | ?
Cc1ccc(NS(=O)(=O)c2ccc3c(c2)oc(=O)n3C)cc1 | -9.1 | 11.3% | 1.1 | -6.6% | 1.0% | 2.62µM*
SMILES | Shiga toxin inh | NS1 function inh | CHX counter | Sm TGR inh | Pf growth 48h | Pf growth 96h
CCC(=O)Nc1ccc(NC(=S)NC(=O)Cc2ccccc2)cc1 | -2.0 | -2.5% | -2.6 | ? | -11.8% | -10.4%
CCOC(=O)C1=NOC(CNc2ncc(C(F)(F)F)cc2Cl)C1 (stereo not given) | 2.3 | -12.0% | -2.1 | 11.3% | 25.4% | -4.5%
CCOc1ccc(C2c3[nH]c4ccccc4c3CCN2CCCn2cccn2)cc1 (stereo not given) | 11.8 | -2.8% | -2.3 | -15.9% | ? | ?
COc1ccc(/C(N)=N/OC(=O)CCc2ccccc2)cc1OC | 60.3 | -2.2% | 27.4* | 20.9% | 16.1% | -5.8%
Cc1cc(OC(C)C(=O)Nc2cccc(-c3nc4ccccc4o3)c2)cc(C)c1Cl (stereo not given) | · | · | · | 37.6% | · | ·
Cn1c(=O)[nH]c(=O)c2c1nc(SCCO)n2Cc1ccccc1Cl | -10.3 | 4.2% | -2.8 | 2.9% | -26.2% | ?
O=C1C(=O)c2ccccc2C(O)=C1c1ccccc1F | 3.0 | -107.6% | -6.6 | -4.1% | ? | ?
NNC(=O)CNC(c1ccccc1)c1cc(Br)ccc1NC(=O)c1ccccc1Br (stereo not given) | -5.5 | ? | -5.0 | 16.9% | 8.28µM* | 77.6%
Cc1oc2ncn(C)c(=O)c2c1C(=O)NCCCN(Cc1ccccc1)C(C)C | · | · | · | 10.4% | · | ·
O=C(COC(=O)c1n[nH]c2ccccc12)c1cc(F)ccc1F | 44.0* | · | 30.4* | 1.0% | -11.4% | 12.2%
CCCCCCCCOC(=O)c1c(CSC(=N)N)n(C)c2cc(Br)c(OC(C)=O)cc12 | -9.5 | 8.2% | -3.0 | -10.2% | ? | 10.4µM*
O=C(/C=C/c1cccc([N+](=O)[O-])c1)NCCSCc1cccc(Cl)c1 | -4.5 | -43.3% | -1.2 | -4.4% | 1.3% | 14.3%
CCN(CC)c1ccc(NC(=O)c2ccc3c(c2)OCO3)cc1 | 58.1* | 3.5% | 54.6* | 5.6% | -3.4% | ?
Cn1c(=O)[nH]c(=O)c2c1nc(SCCN1CCCCC1)n2Cc1ccccc1 | -4.9 | -0.6% | -0.9 | 3.0% | ? | -21.8%
CCCCn1c(N)c(N(CCOC)C(=O)c2cc3c(s2)CCC3)c(=O)[nH]c1=O | · | · | · | -5.9% | 19.5% | -14.5%
CCc1nc2ccccc2c(NC(=O)CN2CC(C)CC(C)C2)c1C (stereo not given) | -11.0 | 11.3% | -3.8 | 16.9% | -20.8% | 9.28µM*
Cc1ccc(Cn2c(SCCN3CCCCC3)nc3c2c(=O)[nH]c(=O)n3C)cc1 | -8.5 | -20.5% | -3.8 | 1.0% | -14.0% | 3.7µM*
CCCNC(=O)Cn1c(=O)oc2cc(S(=O)(=O)N3CCCC3)ccc21 | 1.7 | -12.1% | -2.9 | 2.0% | 17.8% | 14.3%
CC(C)OCCCNCC(O)c1ccccc1 (stereo not given) | 14.2 | 1.9% | 4.7 | 12.8% | -12.8% | 38.6%
COc1ccc(/C(N)=N/OC(=O)CSc2ccccc2)cc1OC | 68.3 | -11.7% | 54.8* | 4.4% | 90.6% | ·
Cc1[nH]c2ccccc2c1C(=O)CN1C(=O)C(=O)N(CCC2=CCCCC2)C1=O | · | · | · | -1.6% | -86.5% | ?
CO/N=C(/C(=O)N[C@@H]1C(=O)N2C(C(=O)O)=C(CSC(=O)c3ccco3)CSC12)c1csc(N)n1 (stereo not given in full) | · | · | · | · | ? | 13.5µM*

Screening data deposited in PubChem by National Center for Advancing Translational Sciences (NCATS).
